Compound activity as filed in PubChem.
Compounds with a hit are over-represented: about 19% of the library has one in this group of screens.
IL-1B inflam inh – inflammasome signaling inhibition, IL-1 beta readout. THP-1 LPS/ATP IL-1B secretion, AlphaLISA, 16 h; hits give low values. 360,000 compounds, 4.7% hits. activity change, % at 57.5 µM; in the data active = activity change below about -50%; inconclusive = mostly about -30% to -49%; also: % is scaled to controls: 0 for no effect and ±100 for the full control effect
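THP-1 cells pretreated 1 hr with compounds (up to 57.5 uM final), then stimulated with LPS (250 ng/mL final) plus ATP (1.25 mM final); secreted IL-1B measured by AlphaLISA after 16 hr, decreased signal indicating inhibition.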
SW480 rerep – induces DNA re-replication in SW480 colon adenocarcinoma cells; SW480 DNA re-replication, Hoechst DNA content imaging, 48 h; Potency, µM (top dose mostly 46.1 µM), for the others: top-dose re-replication activation, most hits filed as activators; 340,000 compounds, 1.8% hits; AID 624297; also: potency is read from the fitted curve at half-maximal effect; % of control where 0% means no effect; nearly all actives have a fitted effect of over 55% in size
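Compounds, transferred as 23 nL by pin tool, were incubated with cells for 48 hr; DNA content per nucleus was then quantified by Hoechst staining and fluorescence plate imaging.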
Chronic BCR inh – blocks chronic active B-cell receptor signaling; 340,000 compounds, 0.05% hits; Potency, µM (top dose mostly 46.1 µM), inactives show at the highest dose activity change, negative = inhibition, usual class: inhibitors; ABC-DLBCL IkBa-CBG/CBR reporter, luminescence ratio, 4 h; active = well fitted inhibition curve with a large enough effect in the signal ratio, with a control signal flat, not every such curve was filed as active; inconclusive = small, poorly fitted or top-dose-only effect, or effect the other way, or a change in a side signal; the % refers to the signal ratio;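 also: potency is read from the fitted curve at half-maximal effect; plate controls were basal doxycycline-induced cells for no effect and cells given 10 µM MG132 for full effect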
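Doxycycline induced both beetle luciferases in TMD8 lymphoma cells; IKK-driven degradation limits the IkappaBalpha-fused green signal, while red luminescence normalises for cell number and nonspecific effects. Compounds tested up to 46 uM, 4 hrs.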
MCF10A rereplic – DNA re-replication induction in MCF 10a cells | AID 624296 | Potency, µM (series often up to 46.1 µM), inactives show at the highest dose activity, positive = re-replication, most hits filed as activators | 350,000 compounds, 2.9% hits | MCF 10A DNA re-replication, Hoechst nuclear intensity, 48 h; also: potency is read from the fitted curve at half-maximal effect; % of control where 0% means no effect; nearly all actives have a fitted effect of over 50% in size
DT40 TDP1 CPT – growth inhibition of DT40 Tdp1-/-;hTDP1 cells with camptothecin (screen for TDP1 inhibitors) | Potency, µM (highest dose often 46.2 µM), for inactives: top-dose activity change, negative = growth inhibition, most hits filed as inhibitors | chicken DT40 Tdp1-/-;hTDP1 cells + 20 nM CPT, ATP luminescence, 48 h | 420,000 compounds, 12% hits; also: potency is read from the fitted curve at half-maximal effect; % is scaled to controls: 0 for no effect and ±100 for the full control effect; nearly all actives have a fitted effect of over 55% in size
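Cell growth measured by CellTiter-Glo luminescence after a minimum 48 h, 37 C compound exposure with 20 nM CPT in Tdp1-knockout DT40 cells stably expressing hTDP1, seeded 400/well; qHTS titration format.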
TDP1 cell noCPT – qHTS for Inhibitors of human tyrosyl-DNA phosphodiesterase 1 (TDP1): qHTS in cells in absence of CPT; DT40 Tdp1-/- hTDP1 cells, no CPT, ATP luminescence, 48 h; Potency, µM (series often up to 46.2 µM), without a hit: at the highest dose activity change, negative = growth inhibition, usual class: inhibitors; 420,000 compounds, 15% hits; AID 686978, 2013; also: potency is read from the fitted curve at half-maximal effect; % is scaled to controls: 0 for no effect and ±100 for the full control effect; nearly all actives have a fitted effect of over 55% in size
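Luminescent ATP content (CellTiter-Glo) served as the growth readout. Knockout chicken DT40 cells expressing human TDP1 were exposed to compounds without camptothecin for a minimum 48 hr at 37 °C.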
An asterisk follows results filed as active; i = inactive; ? = inconclusive; . = no result shown; [ ] = dose if it differs, or a comment. Unless noted, calls follow the shape of the dose curve; as a rule, active = well fitted curve in the direction sought with a large enough effect; inconclusive = small, poorly fitted or top-dose-only effect, or another doubt; inactive = no such curve, though single readings can be large; an effect the other way counts as inactive or inconclusive.

SMILES | IL-1B inflam inh | SW480 rerep | Chronic BCR inh | MCF10A rereplic | DT40 TDP1 CPT | TDP1 cell noCPT
C=C(Br)Cn1c(CC)nc2ccccc21 | 35 | 1% | 3% | 0% | -22% | ?
CCCCc1ccc(/C(C)=N/Nc2cc(N3CCOCC3)nc(C)n2)cc1 | -9 | ? | 3% | 21µM* | ? | 23µM*
Cc1ccc(N2C(=O)CC(Sc3nc4ccccc4o3)C2=O)cc1Cl (centres undefined) | -3 | ? | 0% | 1% | 4.1µM* | 3.3µM*
N#Cc1ccccc1Cn1cc(/C=N/Nc2ccc([N+](=O)[O-])cn2)c2ccccc21 | -4 | 8% | ? | 12% | ? | 23µM*
CC(C)(C)OC(=O)N1CCC(C(=O)Nc2cccc(C(=O)NCCCc3ccccc3)c2)CC1 | 102 | 11% | . | -11% | 15µM* | 21µM*
Cc1cc(Cl)ccc1OCC(=O)Nc1cccc(S(=O)(=O)NC2=NCCCCC2)c1 | -71* | 3% | -19% | 17% | 12µM* | 18µM*
CC(C)CCCN1C(Nc2ccccc2)=NC[C@@H]1CC(C)C | -28 | 1% | -23% | 16% | ? | 18µM*
CCc1ccc(Cn2nnc(C(=O)Nc3ccc(C)cc3)c2N)cc1 | . | . | . | . | -6% | 2%
C[C@H](CO)N1C[C@H](C)[C@@H](CN(C)Cc2ccccc2)OCc2cnnn2CCCC1=O | -12 | . | . | . | -1% | 30%
COc1cc(OC)cc(-c2nc3nc(C)c(CCC(=O)Nc4ccc(Cl)cc4)c(C)n3n2)c1 | . | . | . | . | 15% | -20%
C=COCCNC(=S)N1CCOCCOCCN(C(=S)NCCOC=C)CCOCCOCC1 | -17 | 5% | -1% | 0% | -16% | -7%
COc1cccc(C(=O)c2c[nH]c(C(=O)NCCCN3CCOCC3)c2)c1 | -9 | -64% | -2% | 9% | -3% | -4%
CC1(C)CC2(CC(c3ccccc3)Oc3cc(O)ccc32)NC(=O)N1 (centres undefined) | . | . | -1% | . | . | .
Cc1cccc(OCCc2c(C)[nH]c(=S)[nH]c2=O)c1 | -6 | ? | -3% | ? | ? | 16µM*
COc1ccc(CNCCC2(Cc3ccccc3)CC(C)N(C)CC2C)cc1OC (centres undefined) | -61* | -9% | -14% | ? | ? | 15µM*
Cc1cc(C)cc(-n2ccn(CC(=O)Nc3ccccc3F)c(=O)c2=O)c1 | . | . | . | . | 0% | -4%
Cc1cc(C)c(C(=O)c2ccc(C(=O)N(C(C)C)C(C)C)cc2)c(C)c1 | -3 | 6% | 17% | 1% | 16µM* | 18µM*
CC(=O)c1ccc(NC(=S)NCc2ccc(Cl)cc2Cl)cc1 | -16 | -13% | -1% | 16% | ? | 23µM*
Cc1ccc(NC(=O)C2CCN(S(=O)(=O)c3ccc(F)cc3)CC2)cc1 | ? | -7% | 15% | -1% | -28% | ?
Cc1cccc(C(=O)NCC(=O)OC(C)C(=O)Nc2ccc(Cl)cn2)c1 (centres undefined) | 14 | ? | 5% | 3% | ? | 4%
CC(C)CC1C(=O)N(Cc2cn(CCC3OCCO3)nn2)CCS(=O)(=O)N1Cc1ccc(-c2ccc(F)cc2)cc1 (centres undefined) | -29 | . | . | . | ? | 23µM*
COCCn1c(-c2ccccc2)csc1=Nc1cccnc1 | -11 | ? | 3% | ? | 16µM* | ?
O=C(CCN1C(=O)/C(=C/c2ccccc2F)SC1=S)Nc1ccccn1 | 4 | 11% | -5% | 0% | -17% | -23%
COc1cccc(-c2nccc(NCc3cnc(C)cn3)n2)c1 | . | . | . | . | 8% | -18%
CC1(C(=O)NS(=O)(=O)c2ccccc2OC(F)(F)F)CCN1C(=O)c1ccco1 (centres undefined) | 24 | . | . | . | 0% | -1%
SMILES | IL-1B inflam inh | SW480 rerep | Chronic BCR inh | MCF10A rereplic | DT40 TDP1 CPT | TDP1 cell noCPT
COc1ccc(CN2CCCC(N3CCN(c4cccc(Cl)c4)CC3)C2)cc1OC (centres undefined) | -11 | -5% | -12% | -1% | ? | 23µM*
CN(C)C(=O)c1ccc(-c2nc(Nc3ccccc3)c3ccccc3n2)cc1 | . | . | . | . | ? | 16µM*
COc1ccc(Cl)cc1NC(=O)CN(C)C(=O)c1ccc(-n2cncn2)cc1 | 18 | -12% | -1% | -19% | -11% | -13%
CC(CNC(=O)c1cc(COc2c(F)cccc2F)on1)Oc1cccnc1 (centres undefined) | -17 | 0% | 0% | 11% | 21µM* | 15µM*
COc1ccccc1NC(=O)CCCN1C(=O)C(c2ccccc2)Oc2cccnc21 (centres undefined) | 0 | -3% | 0% | -1% | 16µM* | ?
CCOc1ccccc1Oc1ncnc2c1oc1ccccc12 | . | . | ? | . | 13µM* | 21µM*
O=C(CCN1C(=O)/C(=C\c2ccccc2F)SC1=S)N1CCCCC1 | ? | ? | 1% | ? | 3.7µM* | 2.9µM*
Cc1oc(-c2ccccc2NC(=O)C2CCC2)nc1CNC(=O)c1ccc2ccccc2c1 | . | . | . | . | 2%[9.04 µM] | -9%
c1cncc(CNc2ccnc(-c3cccnc3)n2)c1 | . | . | . | . | ? | -7%
CCCCNC(=O)c1onc(CSc2ccc(F)c(F)c2)c1C(=O)NCCCC | -16 | -6% | . | ? | 16µM* | ?
O=C(c1ccco1)N1CCN(C2CN(Cc3cn(Cc4ccccc4C(F)(F)F)nn3)S(=O)(=O)C2)CC1 (centres undefined) | -14 | . | . | . | 2% | 7%
CCn1nc(NC(=O)C2CCCO2)c2cc3cccc(C)c3nc21 (centres undefined) | . | 18µM* | -3% | ? | 3% | -8%
O=C(c1c[nH]c(C(=O)C(Cl)(Cl)Cl)c1)c1ccccc1F | 0 | -10% | ? | -2% | ? | ?
C[C@@H]1C(=O)O[C@H]2[C@H](O)[C@@]34[C@H]5C[C@@H](C(C)(C)C)[C@]36[C@@H](OC(=O)[C@@H]6O)O[C@@]4(C(=O)O5)[C@@]12O | -4 | 0% | -5% | -1% | -3% | 1%
CCOC(=O)C1CCCN(C(=O)c2ccc3c(c2)N(C)C(=O)/C(=C/c2ccccc2Cl)S3)C1 (centres undefined) | -68* | ? | ? | ? | ? | 18µM*
COCc1c(C(=O)N2CCC(N3CCCCC3)CC2)cnn1-c1ncc(C)c(-c2cccs2)n1 | . | . | . | . | 10%[9.04 µM] | -7%
O=C1c2ccccc2C(c2nnnn2Cc2ccccc2)N1Cc1cccnc1 (centres undefined) | 28 | . | . | . | 3% | -24%
